Data as given in PubChem BioAssay (Tox21).
Several values for one entry are separate records, joined by “and”; a condition that tells them apart may be missing. Equal values may be shown once. Results filed as inconclusive are left out. Entries that show only a call come without a potency. Where a structure was tested more than once in an assay, its records may differ in their call. Activity calls are given as the source filed them. Calls follow the shape of the full dose curve.
Potency is read from the fitted curve at half-maximal effect.

Each compound was assayed against Muscarinic acetylcholine receptor M1 (Homo sapiens) (UniProt P11229) (assay: Cholinergic receptor muscarinic 1 (CHRM1) small molecule antagonists, cell-based qHTS assay (AID 1963588; also: nearly all actives have a fitted effect of over 40% in size)). Conditions: CHRM1-CHO antagonist mode, calcium flux fluorescence; series mostly up to 61.5 µM.
Muscarinic acetylcholine receptor M1 (Homo sapiens), sequence (P11229 whole entry, looked up): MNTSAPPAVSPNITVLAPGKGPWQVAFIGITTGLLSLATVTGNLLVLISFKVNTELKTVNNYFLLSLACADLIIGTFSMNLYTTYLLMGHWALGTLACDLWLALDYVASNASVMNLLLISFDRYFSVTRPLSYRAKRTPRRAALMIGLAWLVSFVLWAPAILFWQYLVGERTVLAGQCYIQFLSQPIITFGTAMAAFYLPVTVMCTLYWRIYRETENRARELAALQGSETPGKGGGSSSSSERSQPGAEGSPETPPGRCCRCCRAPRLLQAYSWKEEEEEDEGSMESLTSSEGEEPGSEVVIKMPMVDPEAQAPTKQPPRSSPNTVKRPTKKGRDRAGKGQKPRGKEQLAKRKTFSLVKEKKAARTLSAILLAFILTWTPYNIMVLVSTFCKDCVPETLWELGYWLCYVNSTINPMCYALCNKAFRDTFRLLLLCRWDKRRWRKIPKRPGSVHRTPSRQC
Excerpt: National Center for Advancing Translational Sciences [NCATS]
Division of Preclinical Innovation [DPI]
U.S. Environmental Protection Agency [EPA]
National Institutes of Environmental Health Sciences [NIEHS]
National Toxicology Program [NTP]
U.S. Food and Drug Administration [FDA]
The CHRM1 is a muscarinic receptor. This receptor plays a crucial role in learning and memory processes and has long been identified as a promising therapeutic target for the improvement of cognitive decline in Alzheimer's disease (AD). The CHRM1-CHO cell line stably expressing human muscarinic acetylcholine receptor M1 (CHRM1) can be used for screening agonists and antagonists of interactions between CHRM1 and its ligands. The CHRM1-CHO Calcium Flux Assay is a homogeneous fluorescence-based assay for detecting the intracellular calcium level using FDSS kinetic plate reader system.
Tox21 Assay Protocol Summary:
CHRM1-CHO cells were dispensed at 1000 cells/3uL/well in 1536-well black-clear bottom plates using a Multidrop Dispenser. After the assay plates were incubated at a 37 C/5% CO2 incubator for 18 h, 3 uL of Dye Loading Buffer was transferred to the assay plate by a Flying Reagent Dispenser. The assay plates were incubated at 37 C for 1h. For antagonist mode, 23 nL of compounds dissolved in DMSO, positive controls or DMSO only was transferred to the assay plate by a pin tool. After 5 min incubation at room temperature, 1.5 uL of acetylcholine at 50nM was added to each well. The fluorescence intensity in the plates was measured using FDSS 7000EX kinetic plate reader for 3 min at 1 sec intervals. Each test compound was measured at 15 concentrations in three independent runs.
For `NNC(=O)c1cccc(C(=O)NN)c1`, the Potency was “inactive”.
`CCCCCCCCC(=O)OCC` was tested, and the Potency was “inactive”.
In the case of `CC(CO)CO`, the Potency is reported as “inactive”.
For `O=C(O)c1ccc(OCCCOc2ccc(C(=O)O)cc2)cc1`, the Potency was “inactive”.
In the case of `ON=C1CCCCC1`, the Potency is reported as “inactive”.
In the case of `Nc1c(NC/C=C\COc2cc(CN3CCCCC3)ccn2)c(=O)c1=O`, the activity, negative = inhibition is reported as -18.5% [at 12.6 µM] (inactive).
In the case of `O=S1(=O)OC(c2ccc(O)cc2)(c2ccc(O)cc2)c2ccccc21`, the Potency is reported as “inactive”.
`COC(=O)c1ccc(C)cc1C1=NC(C)(C(C)C)C(=O)N1` (stereo not given) was tested, and the Potency was “inactive”.
For `NC(=S)Nc1cccc2ccccc12`, the activity, negative = inhibition was -5.9% [at 5.58 µM] (inactive).
With `COC(c1ccccc1)(c1ccccc1)[C@H](Oc1nc(C)cc(C)n1)C(=O)O` the Potency was “inactive”.
For `C[C@@H]1CCC[C@H](C)N1`, the Potency was “inactive”.
For `CCOC(=O)c1ccc(O)c(O)c1`, the Potency was “inactive”.
With `CCOCOCC` the Potency was “inactive”.
`CC(C)[C@@H]1CC[C@@H](C)CC1=O` was tested, and the Potency was “inactive”.
In the case of `CC(C)(C)CC(C)(C)c1ccc(O)c(-n2nc3ccccc3n2)c1`, the Potency is reported as “inactive”.
For `Cc1ncsc1CCO`, the Potency was “inactive”.
With `Nc1ncnc2c1ncn2Cc1c(F)cccc1Cl` the Potency was “inactive”.
With `CCCCCCN` the Potency was “inactive”.
In the case of `CN(C)CCCNCCCN(C)C`, the Potency is reported as “inactive”.
`CN1C(=O)CC(C)(c2ccccc2)C1=O` (stereo not given) was tested, and the Potency was “inactive”.
In the case of `CC/C=C\C#N`, the Potency is reported as “inactive”.
For `C=C(C)C(=O)OCCCCCCOC(=O)C(=C)C`, the Potency was “inactive”.
In the case of `C/C(=C(\CCO)SS/C(CCO)=C(\C)N(C=O)Cc1cnc(C)nc1N)N(C=O)Cc1cnc(C)nc1N`, the Potency is reported as “inactive”.
In the case of `CC(=O)OCCc1ccccc1`, the Potency is reported as “inactive”.
In the case of `O=P(O)(O)O`, the Potency is reported as “inactive”.
`O=C(O)CSCC(=O)NC1CCSC1=O` (stereo not given) was tested, and the Potency was “inactive”.
For `C[Si](C)O[Si](C)C`, the Potency was “inactive”.
`OC1OC[C@@H](O)[C@H](O)[C@H]1O` (stereo not given in full) was tested, and the Potency was “inactive”.
For `CCCCCCOCCOCCO`, the Potency was “inactive”.
For `OCC1(CO)COCOC1`, the Potency was “inactive”.
For `CCCN1C=CN(C)C1`, the Potency was “inactive”.
For `C(=C\c1ccccc1)/c1ccccc1`, the Potency was “inactive”.
With `CCC(C)C1CCCCC1=O` (stereo not given) the Potency was “inactive”.
In the case of `CC(=O)O[C@H](CC(=O)[O-])C[N+](C)(C)C`, the Potency is reported as “inactive”.
`Cc1cccc(S(=O)(=O)O)c1C` was tested, and the Potency was “inactive”.
With `O=C1NC(c2ccccc2)(c2ccccc2)C(=O)N1COP(=O)(O)O` the Potency was “inactive”.
With `NC(=O)Cc1cccc(C(=O)c2ccccc2)c1N` the Potency was “inactive”.
With `C=C(c1ccc(C(=O)O)cc1)c1cc2c(cc1C)C(C)(C)CCC2(C)C` the Potency was “inactive and 18.3 µM (active)”.
For `C/C=C/CO`, the Potency was “inactive”.
`CCc1cnc(C(=O)O)c(C(=O)O)c1` was tested, and the Potency was “inactive”.
